JMJD2E inh = blocks human JMJD2E demethylase activity | JMJD2E catalytic domain, FDH-coupled NADH fluorescence (FDH is formaldehyde dehydrogenase) | B2RXH2 | hit rate 1.6% among 230,000 | Potency, µM (titrated, usually from 57.1 µM), inactives show top-dose activity change, negative = inhibition, most hits filed as inhibitors | AID 2147;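 note: potency is the fitted concentration of half-maximal effect; 0% = wells with enzyme and -100% = buffer wells without enzyme; nearly all actives have a fitted effect of over 50% in size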
Target sequence (B2RXH2 1-337 limits assumed): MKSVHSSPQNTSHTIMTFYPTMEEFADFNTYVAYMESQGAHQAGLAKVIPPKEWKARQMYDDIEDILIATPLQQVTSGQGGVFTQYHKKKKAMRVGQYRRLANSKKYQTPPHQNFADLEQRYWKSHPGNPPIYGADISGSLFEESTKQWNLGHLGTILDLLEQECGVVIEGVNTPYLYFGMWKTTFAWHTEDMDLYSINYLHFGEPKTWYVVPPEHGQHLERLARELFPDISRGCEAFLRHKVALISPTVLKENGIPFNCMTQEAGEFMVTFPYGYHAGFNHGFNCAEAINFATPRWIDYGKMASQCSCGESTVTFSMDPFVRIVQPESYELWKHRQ
HttQ103 aggreg = reduces HttQ103-GFP aggregates in PC12 cells; PC12 HttQ103-GFP aggregates, Acumen cytometry, 40 h; Potency, µM (titrated, usually from 46.1 µM), for inactives: top-dose activity change, negative = inhibition, most hits filed as inhibitors; hit rate 1.1% among 220,000; AID 1688; active = well fitted curve in the direction sought with a large enough effect; inconclusive = small, poorly fitted or top-dose-only effect, or another doubt; inactive = no such curve, though single readings can be large; an effect the other way counts as inactive or inconclusive; note: potency is the fitted concentration of half-maximal effect; % is set by controls: 0 for no effect and ±100 for the full control effect; nearly all actives have a fitted effect of over 60% in size
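Read-out: GFP aggregate count by laser scanning cytometer (488 nm excitation, 500-530 nm emission, 1–25 µm objects >6 SD above background). Cells: PC12, inducible HTTex1-Q103-GFP, 100 nM tebufenozide; compounds titrated.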
ALDH1A1 block = blocks purified human ALDH1A1 activity. P00352. Purified ALDH1A1, NADH fluorescence, propionaldehyde substrate. Potency, µM (doses to about 75.3 µM), for inactives: top-dose activity, negative = inhibition, actives largely listed as inhibitors. hit rate 7.3% among 220,000. AID 1030;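 note: potency is the fitted concentration of half-maximal effect; plate controls were no enzyme wells and a reference inhibitor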
HPGD inh = blocks human HPGD enzyme activity; P15428; hit rate 4.3% among 150,000; purified HPGD, NADH fluorescence kinetic, PGE2 substrate; Potency, µM, for the others: at the top dose activity change, negative = inhibition, hits mostly inhibitors; note: potency is the fitted concentration of half-maximal effect; % is set by controls: 0 for no effect and ±100 for the full control effect
Target sequence (P15428 whole entry, looked up): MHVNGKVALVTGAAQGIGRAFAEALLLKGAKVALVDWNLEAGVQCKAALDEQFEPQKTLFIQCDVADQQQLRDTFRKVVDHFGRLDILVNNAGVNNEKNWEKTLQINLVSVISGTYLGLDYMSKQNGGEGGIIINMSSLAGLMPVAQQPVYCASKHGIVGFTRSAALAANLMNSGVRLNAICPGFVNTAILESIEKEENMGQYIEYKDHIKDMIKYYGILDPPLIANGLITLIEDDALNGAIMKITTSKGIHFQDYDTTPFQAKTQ
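NADH formation kinetics: reaction with 30 uM PGE2 and 1 mM NAD+ (final), 20 nM enzyme, Tris-HCl pH 8 with Tween 20, after 15 min compound preincubation at room temperature. Fluorescence change, last versus first of five reads.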
CBFb RUNX1 block = blocks binding between human CBF-beta and RUNX1. AlphaScreen CBFb-His/RUNX1-biotin binding, biochemical. Potency, µM (doses to about 59.8 µM), for the others: top-dose activity, negative = inhibition, usual class: inhibitors. 230,000 tested, under 10 active. AID 1477; active = well fitted curve in the direction sought with a large enough effect; inconclusive = small, poorly fitted or top-dose-only effect, or another doubt; inactive = no such curve, though single readings can be large; an effect the other way counts as inactive or inconclusive; note: % of control where 0% means no effect
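His-tagged CBF-beta and biotinylated RUNX1 (30 nM each) were premixed 20 min at room temperature, exposed to compound for 15 min, then given nickel-chelate and streptavidin AlphaScreen beads (50 ng each). After 90 min, AlphaScreen signal was read.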
HTT cytoprotect = protects HTT-Q103 PC12 cells, measured by ATP; PC12 HTT-Q103 induced, cytoprotection, ATP luminescence, 40 h; Potency, µM (titrated, usually from 56.4 µM), inactives show cytoprotection (ATP increase), usual class: activators; hit rate 0.14% among 230,000; AID 1471; active = well fitted curve in the direction sought with a large enough effect; inconclusive = small, poorly fitted or top-dose-only effect, or another doubt; inactive = no such curve, though single readings can be large; an effect the other way counts as inactive or inconclusive; note: potency is the fitted concentration of half-maximal effect; % of control where 0% means no effect; nearly all actives have a fitted effect of over 45% in size
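PC12 cells with ecdysone-inducible HTT exon 1 Q103-GFP, induced with 100 nM tebufenozide and co-treated with library compounds in a dose series (1536-well, 1500 cells/well). Cytoprotection read as ATP content by ATPlite luminescence.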
* = called active by the depositor; [ ] = remark or other dose. Rows were chosen to be rich in hits. Some 9.8% of all compounds tested hit in one or more screens of this group. Unless noted, calls come from the whole dose curve; as a rule, active = well fitted inhibition curve with a large enough effect (not every such curve was filed as active); inconclusive = small, poorly fitted or top-dose-only effect, or another doubt; inactive = no such curve, though single readings can be large or run the other way.

C/C(Cl)=C\Cn1c(NCCc2ccccc2)nc2c1c(=O)n(C)c(=O)n2C was read as JMJD2E inh -25%, HttQ103 aggreg 4.5µM*, ALDH1A1 block inconclusive, HPGD inh -8%, CBFb RUNX1 block -4% and HTT cytoprotect -64%.
`FC(F)(F)c1cccc(NC(=S)NCc2ccccn2)c1` gave JMJD2E inh -27%, HttQ103 aggreg inconclusive, ALDH1A1 block inconclusive, HPGD inh -6%, CBFb RUNX1 block 1% and HTT cytoprotect 7%[10 µM].
COc1ccc(N/C=C2/CCCCC2=O)cc1 was read as JMJD2E inh -3%, HttQ103 aggreg 6%, ALDH1A1 block 11µM*, HPGD inh 25µM*, CBFb RUNX1 block 6% and HTT cytoprotect 20µM*.
Screening COCCNC(=O)/C(C#N)=C/C=C/c1ccccc1 returned JMJD2E inh -4%, HttQ103 aggreg 6%, ALDH1A1 block -3%, CBFb RUNX1 block -1% and HTT cytoprotect -9%[10 µM].
`CCOC(=O)CNCCC(=O)c1ccc(Br)cc1` gave JMJD2E inh 9%, HttQ103 aggreg 8%, ALDH1A1 block 0.28µM*, HPGD inh inconclusive, CBFb RUNX1 block 24% and HTT cytoprotect 34%[10 µM].
c1ccc(-c2ccc(OCCN3CCCC3)cc2)cc1 was read as CBFb RUNX1 block -27%.
Cc1cccc(NC(=O)Cn2cnc3ccc(S(=O)(=O)N4CCC(C)CC4)cc3c2=O)n1 was read as JMJD2E inh -2%, HttQ103 aggreg -2%, ALDH1A1 block -6%, HPGD inh -14%, CBFb RUNX1 block 0% and HTT cytoprotect -6%.
`CCN(CC)c1ccc(/C=N/N2CCOCC2)cc1` gave JMJD2E inh -20%, HttQ103 aggreg -19%, ALDH1A1 block 22µM*, HPGD inh -18%, CBFb RUNX1 block 4% and HTT cytoprotect 9%[10 µM].
`COc1ccccc1N(CC(=O)NCCC1=CCCCC1)S(=O)(=O)c1ccccc1` gave JMJD2E inh 1%, HttQ103 aggreg 14%, ALDH1A1 block -3%, CBFb RUNX1 block 1% and HTT cytoprotect -29%.
Screening COc1cc(CN2CCN(Cc3ccc(C)cc3)C(CCO)C2)cc(OC)c1O (centres undefined) returned JMJD2E inh 22%, HttQ103 aggreg -1%[9.22 µM], ALDH1A1 block 0%, CBFb RUNX1 block 2% and HTT cytoprotect 16%[10 µM].
`Cn1c(=O)[nH]c(=O)c2c1nc(CN1CCN(c3cccc(Cl)c3)CC1)n2CCc1ccccc1` gave JMJD2E inh 7%, HttQ103 aggreg 1%, ALDH1A1 block 14µM*, HPGD inh -1%, CBFb RUNX1 block -2% and HTT cytoprotect -7%.
`COC(=O)c1ccc(NC(=O)CN2CCN(S(=O)(=O)c3cc(Cl)ccc3OC)CC2)cc1` gave JMJD2E inh 1%, HttQ103 aggreg -2%, ALDH1A1 block 2µM*, HPGD inh -31%, CBFb RUNX1 block -4% and HTT cytoprotect 11%[10 µM].
For O=C(O)c1ccc(CSc2nnnn2C2CCCCC2)cc1 the results were JMJD2E inh -4%, HttQ103 aggreg -7%, ALDH1A1 block 18µM*, HPGD inh -21%, CBFb RUNX1 block -10% and HTT cytoprotect 3%[10 µM].
For O=C1CCC/C(=N\NC(=O)COc2ccc(Cl)cc2)C1 the results were JMJD2E inh inconclusive, HttQ103 aggreg 7%, ALDH1A1 block -1%, CBFb RUNX1 block -4% and HTT cytoprotect 1%[10 µM].
Screening CCOC(=O)CNC(=O)c1c(C)nn(C)c1Cl returned JMJD2E inh 10%, HttQ103 aggreg -6%, ALDH1A1 block 5%, CBFb RUNX1 block 3% and HTT cytoprotect 32%[10 µM].
Screening CC(C)c1ccc(N2C(=O)CC(Sc3ncn[nH]3)C2=O)cc1 (centres undefined) returned JMJD2E inh 1.6µM*, HttQ103 aggreg -5%[9.22 µM], ALDH1A1 block 0.13µM*, HPGD inh 16µM*, CBFb RUNX1 block -4% and HTT cytoprotect 1%.
CCOC(=O)c1sc(=S)n(-c2ccc(C)cc2)c1SC was read as JMJD2E inh 1%, HttQ103 aggreg -12%, ALDH1A1 block 22µM*, HPGD inh inconclusive, CBFb RUNX1 block 6% and HTT cytoprotect -6%.
`O=c1cc(-c2c(F)c(F)c(F)c(F)c2F)oc2ccccc12` gave JMJD2E inh -1%, HttQ103 aggreg -20%, ALDH1A1 block 16µM*, HPGD inh -21%, CBFb RUNX1 block 8% and HTT cytoprotect inconclusive.
CCN(CC)S(=O)(=O)N1CCC(C(=O)NCc2ccc(C)cc2)CC1 was read as JMJD2E inh 5%, HttQ103 aggreg 6%, ALDH1A1 block 4.5µM*, HPGD inh -9%, CBFb RUNX1 block 7% and HTT cytoprotect -28%.
Screening CCOC(=O)C(C)Oc1ccc2c(-c3cccc([N+](=O)[O-])c3)cc(=O)oc2c1 (centres undefined) returned JMJD2E inh -8%, HttQ103 aggreg -4%, ALDH1A1 block inconclusive, HPGD inh 35µM*, CBFb RUNX1 block 6% and HTT cytoprotect -3%[10 µM].
For Cc1ccc(S(=O)(=O)NCCC(=O)OCn2nnc3ccccc3c2=O)cc1 the results were JMJD2E inh 3%, HttQ103 aggreg -9%, ALDH1A1 block 28µM*, HPGD inh -10%, CBFb RUNX1 block 6% and HTT cytoprotect -20%[10 µM].
O=[N+]([O-])c1ccccc1-c1cc(-c2ccccc2O)n[nH]1 was read as JMJD2E inh -2%, HttQ103 aggreg 8%, ALDH1A1 block inconclusive, HPGD inh 13µM*, CBFb RUNX1 block 10% and HTT cytoprotect 11%[10 µM].
COc1ccc(NC(=O)c2ccc(Cl)nc2)cc1S(=O)(=O)N1CCCCC1 was read as JMJD2E inh 0%, HttQ103 aggreg -13%, ALDH1A1 block 4%, CBFb RUNX1 block -1% and HTT cytoprotect 14%[10 µM].
`Cc1cccc(NC(=O)NCCN2C(=O)C3C4C=CC(C4)C3C2=O)c1` (centres undefined) gave JMJD2E inh 8%, HttQ103 aggreg 0%, ALDH1A1 block inconclusive, HPGD inh 0%, CBFb RUNX1 block 1% and HTT cytoprotect -21%.
`O=C1CSC(c2cccnc2)N1CCc1ccccn1` (centres undefined) gave JMJD2E inh -1%, HttQ103 aggreg -4%[9.22 µM], CBFb RUNX1 block 2% and HTT cytoprotect 0%[10 µM].
CCOc1ccccc1C(=O)NC(C)c1ccc2c(c1)OCO2 (centres undefined) was read as JMJD2E inh -6%, HttQ103 aggreg -10%, ALDH1A1 block 12%, HPGD inh inconclusive, CBFb RUNX1 block 14% and HTT cytoprotect 4%.
